Data taken from ChEMBL document CHEMBL3988442, “University of Dundee, Small-Polar-MMV Screening Library” (2021).
For some assays here: Measured potencies and affinities stand elsewhere.

Target: T1, Ubiquitin-activating enzyme e1, putative (Leishmania donovani (strain BPK282A1)) (UniProt E9BSI1)
T1 sequence (whole entry): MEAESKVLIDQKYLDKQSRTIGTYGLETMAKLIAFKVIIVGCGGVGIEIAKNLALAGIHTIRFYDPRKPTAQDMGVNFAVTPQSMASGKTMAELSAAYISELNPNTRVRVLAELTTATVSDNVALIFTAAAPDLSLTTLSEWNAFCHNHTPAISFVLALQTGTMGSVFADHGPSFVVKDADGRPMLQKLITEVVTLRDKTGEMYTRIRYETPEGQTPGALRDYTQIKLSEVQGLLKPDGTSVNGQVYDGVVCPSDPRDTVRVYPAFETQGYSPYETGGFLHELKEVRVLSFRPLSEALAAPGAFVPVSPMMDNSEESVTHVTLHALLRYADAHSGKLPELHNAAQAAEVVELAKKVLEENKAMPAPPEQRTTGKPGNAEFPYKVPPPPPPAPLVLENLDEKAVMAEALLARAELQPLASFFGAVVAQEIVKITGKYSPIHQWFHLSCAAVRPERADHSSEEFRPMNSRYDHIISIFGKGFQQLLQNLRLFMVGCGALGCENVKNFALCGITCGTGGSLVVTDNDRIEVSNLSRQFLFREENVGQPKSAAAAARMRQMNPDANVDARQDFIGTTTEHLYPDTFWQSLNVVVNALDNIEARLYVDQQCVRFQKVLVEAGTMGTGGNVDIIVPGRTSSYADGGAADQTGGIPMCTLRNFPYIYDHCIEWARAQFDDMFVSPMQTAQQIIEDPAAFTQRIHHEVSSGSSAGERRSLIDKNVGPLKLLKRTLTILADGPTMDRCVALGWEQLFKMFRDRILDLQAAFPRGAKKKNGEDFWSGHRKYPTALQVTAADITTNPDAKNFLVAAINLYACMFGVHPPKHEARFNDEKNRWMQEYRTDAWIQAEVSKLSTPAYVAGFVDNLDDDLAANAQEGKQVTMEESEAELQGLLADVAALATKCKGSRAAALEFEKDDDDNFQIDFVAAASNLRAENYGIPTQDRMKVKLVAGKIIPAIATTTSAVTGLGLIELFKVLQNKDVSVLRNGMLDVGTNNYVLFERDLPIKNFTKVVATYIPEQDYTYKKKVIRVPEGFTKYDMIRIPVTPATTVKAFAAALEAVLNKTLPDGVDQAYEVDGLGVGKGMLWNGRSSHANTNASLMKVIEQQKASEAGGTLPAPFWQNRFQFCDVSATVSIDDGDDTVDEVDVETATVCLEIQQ
Experiment: Leishmania donovani Ubiquitin Activating Enzyme (LdE1)
Type: functional
Set-up: scale not given: direction of the effect not stated beside the values
Conditions: 30 µM

| Compound | Percent Effect [%] |
| --- | --- |
| Cc1cnn(CC2CCCN2CC(=O)Nc2cc(C(C)(C)C)no2)c1 (stereo not given) | 13 |
| O=C(NCCCNc1ccccc1)c1scnc1Cl | 13.3 |
| Cc1noc(Cl)c1CCC(=O)N1CCc2sccc2C1 | 18.7 |
| COCC1CC2(CCN(Cc3ccc(OC)cc3)CC2)CN1C(C)C (stereo not given) | -9.09 |
| CCCN1CCCn2nc(CNS(=O)(=O)c3cccc(C#N)c3)cc2C1 | 8.11 |
| CC(C)c1cc(N2CCN(c3ccc(O)cc3)CC2)n2nccc2n1 | 5.41 |
| CC(Cn1cccn1)NC(=O)Cc1cccs1 (stereo not given) | 16 |
| CCCC(=O)N1CCC2(CC1)CC(NC(C)=O)c1ccccc1O2 (stereo not given) | 1.3 |
| Cc1cnn(CC2CN(CC(=O)N(C)Cc3cccs3)CCO2)c1 (stereo not given) | 5.33 |
| CCN1CCN(C(=O)NCCOc2ccc3c(c2)OCO3)CC1 | 20.8 |
| COc1ccc(C(=O)NCCCn2ccnc2)c(OC)n1 | 24.7 |
| CN1CCCn2c(nc(CNC(=O)c3ccsc3)cc2=O)C1 | 1.3 |
| Clc1ccccc1-c1nc(CNC2CCc3ncnn3C2)cs1 (stereo not given) | -12.8 |
| CCS(=O)(=O)c1ncc(CN(C)Cc2ccccn2)n1CCOC | 5.41 |
| COc1ncccc1CNC(=O)c1cccc(C)n1 | 23.1 |
| Cn1nc2c(cc1=O)CN(Cc1nc(C(C)(C)C)no1)CC2 | 29.3 |
| O=C(O)c1cc(S(=O)(=O)N2CCOc3ccccc32)ccc1F | 10.3 |
| COc1ccc(CNC(=O)N2CCC(Cc3cnn(C)c3)C2)cc1C (stereo not given) | 7.69 |
| O=C(c1ccccn1)N1Cc2nccn2CC(CN2CCOCC2)C1 (stereo not given) | 9.09 |
| CCOC1COC2(CCN(S(=O)(=O)c3cccc(F)c3)CC2)C1 (stereo not given) | 6.49 |

| Compound | Percent Effect [%] |
| --- | --- |
| Cc1ccc(CN2CCCn3c(nc(CN4CCCC4)cc3=O)C2)s1 | 3.9 |
| COc1ccc(F)cc1C(=O)N(C)Cc1cc(C)on1 | 15.4 |
| CCc1nc(C)ncc1C(=O)N1CCCC(n2nc(C)nc2C)C1 (stereo not given) | -53.9 |
| CCC(O)CN1CCN(C(=O)c2sccc2OC)CC1 (stereo not given) | 7.79 |
| CN(Cc1noc(C2CC2)n1)C1CCN(Cc2ccncc2)C1 (stereo not given) | 20.5 |
| CCCC(C)C(=O)N1CCC(n2cccc2C(=O)OC)CC1 (stereo not given) | 10.4 |
| CC(=O)N1N=C(c2ccccc2)OC1C(=O)NCCc1cccc(Cl)c1 (stereo not given) | 6.67 |
| Cc1occc1C(=O)N1CC[C@@H](N2CCOCC2)[C@@H]1Cc1ccccc1 | 11.7 |
| CO[C@@H]1CCN(C(=O)c2ccccn2)[C@H]1Cc1ccccc1 | 19.5 |
| Cc1cc(CN(C)C(=O)c2ccnc(N(C)C)c2)no1 | 8 |
| CCn1ccnc1CN1CCN(CC(O)c2ccccc2)CC1 (stereo not given) | 2.56 |
| Cc1nn(C)c(N(C)C)c1CNCCCN(C)S(C)(=O)=O | 12.8 |
| O=C1CC(c2ccco2)c2sc(C(=O)O)c(-c3ccccc3)c2N1 (stereo not given) | 18.9 |
| Cc1cccc(CN2C(=O)CCC23CCN(Cc2cccn2C)CC3)n1 | 27.3 |
| Nc1nc2nc(C3CCCN(C(=O)c4cscn4)C3)ccc2s1 (stereo not given) | 22.7 |
| CCc1ccc(O)c(C(=O)NC2CCN(C(=O)OC)CC2)c1 | 15.4 |
| CS(=O)(=O)N1CCC[C@]2(C[C@@H](Oc3ncccc3F)CO2)C1 | 11.7 |
| Fc1cccc(-c2nc(CN3CCn4c(nnc4C4CC4)C3)co2)c1 | 0 |
| CC(c1nc(C2CC2)no1)N1CCN(Cc2ccsc2)CC1 (stereo not given) | 2.56 |
| Cc1cc(CN(C)C(=O)c2ccc(C(F)(F)F)nc2)no1 | -2.67 |

Target: Sialic acid-binding Ig-like lectin 9 (Homo sapiens) (UniProt Q9Y336)
Experiment: Hs-Siglec9 ALPHAscreen SOP 20170721
Set-up: scale not given: direction of the effect not stated beside the values
Conditions: 10 µM

Sialic acid-binding Ig-like lectin 9 (Homo sapiens), sequence (Q9Y336 whole entry): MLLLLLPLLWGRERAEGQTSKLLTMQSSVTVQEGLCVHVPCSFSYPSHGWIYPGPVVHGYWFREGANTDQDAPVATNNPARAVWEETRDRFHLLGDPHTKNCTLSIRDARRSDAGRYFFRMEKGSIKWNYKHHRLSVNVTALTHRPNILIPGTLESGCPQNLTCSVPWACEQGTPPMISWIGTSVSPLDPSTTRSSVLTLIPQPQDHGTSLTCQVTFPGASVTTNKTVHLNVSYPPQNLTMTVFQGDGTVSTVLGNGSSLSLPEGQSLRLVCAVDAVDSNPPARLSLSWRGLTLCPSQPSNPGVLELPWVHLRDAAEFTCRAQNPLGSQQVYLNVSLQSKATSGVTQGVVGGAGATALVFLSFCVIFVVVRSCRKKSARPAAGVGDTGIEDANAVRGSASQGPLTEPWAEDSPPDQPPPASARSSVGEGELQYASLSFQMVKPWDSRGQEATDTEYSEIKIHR

| Compound | Percent Effect [%] |
| --- | --- |
| Cc1cnn(CC2CCCN2CC(=O)Nc2cc(C(C)(C)C)no2)c1 (stereo not given) | 2.37 |
| O=C(NCCCNc1ccccc1)c1scnc1Cl | -2.42 |
| Cc1noc(Cl)c1CCC(=O)N1CCc2sccc2C1 | 4.18 |
| COCC1CC2(CCN(Cc3ccc(OC)cc3)CC2)CN1C(C)C (stereo not given) | -0.064 |
| CCCN1CCCn2nc(CNS(=O)(=O)c3cccc(C#N)c3)cc2C1 | 11.2 |
| CC(C)c1cc(N2CCN(c3ccc(O)cc3)CC2)n2nccc2n1 | 0.937 |
| CC(Cn1cccn1)NC(=O)Cc1cccs1 (stereo not given) | 1.17 |
| CCCC(=O)N1CCC2(CC1)CC(NC(C)=O)c1ccccc1O2 (stereo not given) | -0.437 |
| Cc1cnn(CC2CN(CC(=O)N(C)Cc3cccs3)CCO2)c1 (stereo not given) | -0.649 |
| CCN1CCN(C(=O)NCCOc2ccc3c(c2)OCO3)CC1 | 7.69 |
| COc1ccc(C(=O)NCCCn2ccnc2)c(OC)n1 | 1.39 |
| CN1CCCn2c(nc(CNC(=O)c3ccsc3)cc2=O)C1 | -2.49 |
| Clc1ccccc1-c1nc(CNC2CCc3ncnn3C2)cs1 (stereo not given) | -3.7 |
| CCS(=O)(=O)c1ncc(CN(C)Cc2ccccn2)n1CCOC | 13.7 |
| COc1ncccc1CNC(=O)c1cccc(C)n1 | -18.5 |
| Cn1nc2c(cc1=O)CN(Cc1nc(C(C)(C)C)no1)CC2 | 6.04 |
| O=C(O)c1cc(S(=O)(=O)N2CCOc3ccccc32)ccc1F | -10.2 |
| COc1ccc(CNC(=O)N2CCC(Cc3cnn(C)c3)C2)cc1C (stereo not given) | -4.56 |
| O=C(c1ccccn1)N1Cc2nccn2CC(CN2CCOCC2)C1 (stereo not given) | -2.41 |
| CCOC1COC2(CCN(S(=O)(=O)c3cccc(F)c3)CC2)C1 (stereo not given) | -0.342 |

| Compound | Percent Effect [%] |
| --- | --- |
| Cc1ccc(CN2CCCn3c(nc(CN4CCCC4)cc3=O)C2)s1 | -1.12 |
| COc1ccc(F)cc1C(=O)N(C)Cc1cc(C)on1 | -5.44 |
| CCc1nc(C)ncc1C(=O)N1CCCC(n2nc(C)nc2C)C1 (stereo not given) | -2.48 |
| CCC(O)CN1CCN(C(=O)c2sccc2OC)CC1 (stereo not given) | 10.4 |
| CN(Cc1noc(C2CC2)n1)C1CCN(Cc2ccncc2)C1 (stereo not given) | -22.8 |
| CCCC(C)C(=O)N1CCC(n2cccc2C(=O)OC)CC1 (stereo not given) | 13.2 |
| CC(=O)N1N=C(c2ccccc2)OC1C(=O)NCCc1cccc(Cl)c1 (stereo not given) | -6.99 |
| Cc1occc1C(=O)N1CC[C@@H](N2CCOCC2)[C@@H]1Cc1ccccc1 | 1.96 |
| CO[C@@H]1CCN(C(=O)c2ccccn2)[C@H]1Cc1ccccc1 | 2.27 |
| Cc1cc(CN(C)C(=O)c2ccnc(N(C)C)c2)no1 | 1.08 |
| CCn1ccnc1CN1CCN(CC(O)c2ccccc2)CC1 (stereo not given) | 2.88 |
| Cc1nn(C)c(N(C)C)c1CNCCCN(C)S(C)(=O)=O | -8.74 |
| O=C1CC(c2ccco2)c2sc(C(=O)O)c(-c3ccccc3)c2N1 (stereo not given) | 68.7 |
| Cc1cccc(CN2C(=O)CCC23CCN(Cc2cccn2C)CC3)n1 | -0.409 |
| Nc1nc2nc(C3CCCN(C(=O)c4cscn4)C3)ccc2s1 (stereo not given) | -9.01 |
| CCc1ccc(O)c(C(=O)NC2CCN(C(=O)OC)CC2)c1 | -8.93 |
| CS(=O)(=O)N1CCC[C@]2(C[C@@H](Oc3ncccc3F)CO2)C1 | -6.01 |
| Fc1cccc(-c2nc(CN3CCn4c(nnc4C4CC4)C3)co2)c1 | -4.75 |
| CC(c1nc(C2CC2)no1)N1CCN(Cc2ccsc2)CC1 (stereo not given) | 2.79 |
| Cc1cc(CN(C)C(=O)c2ccc(C(F)(F)F)nc2)no1 | 3.03 |
